About 3,500 (1.2%) of roughly 290,000 compounds were called active.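 The calls were made as follows: active = inhibition above the campaign mean inhibition over all tested compounds plus 3 SD (cut at about 28% in these data); inactive = the rest.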 For the sample, actives were picked, then their nearest neighbours and some compounds at random.
Test system: M18 aspartyl aminopeptidase (Plasmodium falciparum 3D7)
Test: inhibition of P. falciparum M18 aminopeptidase – biochemical, QFRET, recombinant enzyme, primary screen (AID 1822);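 also: 0% = plate median of test compound wells and 100% = 2 mM ZnCl2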
Details: recombinant PfM18AAP, H-Glu-NHMec fluorogenic cleavage; at 7.35 µM; hits give high values

inhibition, inactive:
CCOc1ccc(N/C=C/C(=O)c2ccccc2)cc1 0.48%
CC(=O)c1ccc(NC(=O)c2ccc(-n3cncn3)c([N+](=O)[O-])c2)cc1 -11.7%
C/C(=C\C(=O)c1cccnc1)Nc1ccc(C)c(C)c1 1.47%
C=CCC1(CC=C)CCCN1C(=O)c1cc(COc2ccc(-n3cncn3)cc2)on1 -14.1%
O=C(CCC1CCCC1)N=C1SC2CS(=O)(=O)CC2N1Cc1ccccc1 (configuration not stated) 9.31%
O=C1C2CCCN2C(=O)N1CCCCN1CCN(c2cccc(C(F)(F)F)c2)CC1 (configuration not stated) -6.19%
CC(=O)N1c2ccc(S(=O)(=O)N3CCC(C(=O)N4CCN(c5ccccc5)CC4)CC3)cc2CC1C (configuration not stated) 5.96%
COc1cccc2cc(C(=O)NCc3ccc(C)cc3)c(=N)oc12 3.31%
Cc1ccc(-c2nc3ccccc3[nH]c2=O)cc1 -7.7%
Nc1nnn(CC(=O)N/N=C/c2ccc(O)cc2)n1 7.09%
CSc1ccc(CNC(=O)c2ccc(NC(=O)C3=CSCCO3)cc2)cc1 6.37%
O=C(NNC(=O)C1CCCC1)c1ccc(F)cc1 3.26%
O=C(Cc1ccccc1)Nc1ccc(NC(=O)c2cccnc2)cc1 -1.2%
CC(=O)N1c2ccc(S(=O)(=O)N3CCC(C(=O)NC4CCCCC4C)CC3)cc2CC1C (configuration not stated) 17.8%
Cc1ccc(-n2[nH]c(C)c(/C=N/NC(=O)c3cccc([N+](=O)[O-])c3)c2=O)cc1C 1.83%
CC(=O)C(C)n1cnc2scc(-c3ccc(C)cc3)c2c1=O (configuration not stated) 0.85%
NS(=O)(=O)c1ccc(CCNC(=O)c2nc(CS(=O)(=O)c3ccc(Cl)cc3)no2)cc1 -4.83%
Cc1ccc(C)c(NC(=S)NNC(=S)Nc2ccc(C(C)C)cc2)c1 3.44%
COCCNC(=O)C1CCN(C(=O)C2CC(=O)N(c3ccc(C)cc3)C2)CC1 (configuration not stated) -4.37%
COc1cccc(C(=O)Nc2nnc(S(=O)(=O)N3CCOCC3)s2)c1 1.13%
CN1CCN(CCCCOc2ccccc2-c2ccccc2)CC1 2.29%
COc1ccc(Cl)cc1NC(=O)CCS(=O)(=O)c1ccc(Br)cc1 -8.04%
CC1=CC(C)(C)N(C(=O)CSc2nnc(-c3ccccc3)o2)c2ccc(C)cc21 1.48%
Cc1ccc2occ(/C=N/NC(=O)c3ccccc3C)c(=O)c2c1 6.11%
COc1ccc2c(c1)C(C)=CC(C)(C)N2C(=O)CNCc1ccc2c(c1)OCO2 12.3%
CC(C)C1Cc2c(sc3c2c(=O)n(-c2ccccc2)c2nncn32)CO1 (configuration not stated) 9.11%
Cc1ccc(CCC(=O)Nc2ncc(Cc3cc(Cl)ccc3Cl)s2)o1 -7.4%
O=C(Nc1nnc(C2COc3ccccc3O2)o1)c1ccc(F)cc1 (configuration not stated) 5.07%
COc1cc(SC#N)ccc1N=Cc1c(C)[nH]n(-c2ccc(C)cc2)c1=O -5.1%
O=c1[nH]c(NCCO)nnc1Cc1ccc(Cl)cc1 5.33%
CCOC(=O)c1cccc(NC(=O)CCc2nnc3ccc(N4CCOCC4)nn23)c1 -1.08%
Cc1cc(C)nc(NS(=O)(=O)c2ccc(N3C(=O)C4CCCCC4C3=O)cc2)n1 (configuration not stated) -7.47%
O=C(CN1C(=O)c2cccnc2Oc2ccc(Cl)cc21)Nc1ccc(F)cc1 -4.17%
O=C(COc1ccccc1Cl)N1CCCCCCC1 5.5%
O=C(CSc1nc2ccc([N+](=O)[O-])cc2[nH]1)c1ccc(Cl)cc1 3.49%
COc1ccc(S(=O)(=O)N2CCC(C(=O)NCCC(=O)NCc3cccc(OC)c3)CC2)cc1 -4.58%
Cc1csc(NC(=O)Nc2ccccc2[N+](=O)[O-])n1 9.93%
O=C(Nc1ccc(F)cc1)c1ccc(S(=O)(=O)NCc2cccnc2)cc1 1.68%
N#Cc1cccc(CN2CCC(=O)N([C@H](CO)c3ccccc3)CC2)c1 -11.8%
CCOC(=O)c1cccc(NC(=O)CN2C(=O)C3CC=CCC3C2=O)c1 (configuration not stated) 0.39%
CC(=O)c1ccc(N2CCN(C(=O)C3CCN(S(=O)(=O)c4ccc5c(c4)CC(C)N5C(=O)C4CC4)CC3)CC2)cc1 (configuration not stated) -0.32%
CCN1/C(=C/c2ccc3ccc(C)cc3[n+]2CC)Sc2ccccc21 -2.79%
Cc1ccc(S(=O)(=O)N2CCCC(C(=O)N3CCN(C)CC3)C2)cc1 (configuration not stated) -0.92%
COc1ccc(C(C(=O)NC(C)(C)C)N(Cc2ccc(F)cc2)C(=O)CCC(=O)Nc2cc(C)on2)cc1 (configuration not stated) -7.57%
S=C(Nc1cccnc1)Nc1ccccn1 11.1%
CC(=O)N1CCN(CC(c2ccccc2)c2ccccc2)CC1 -8.35%
O=C(Nc1sc2c(c1C(=O)O)CCC2)c1ccccc1F -1.52%
O=C(CCn1nnc2ccccc21)OCC(=O)c1ccc([N+](=O)[O-])cc1 21.8%
CCOC(=O)C1(CCOc2ccccc2)CCN(Cc2ccc(C#CCCO)cc2)CC1 3.95%
Cc1cc(NC(=O)CSc2nnc(Nc3ccccc3F)s2)no1 -12.2%
CCc1ccc(C(=O)COC(=O)c2ccco2)cc1 1.62%
O=C(CSc1ccc(/C=N/NC(=O)c2cccc(F)c2)o1)Nc1ccccc1 6.13%
CCOc1ccc(C(=O)Nc2cccc(SC)c2)cc1 -1.4%
CN(C)S(=O)(=O)c1cccc(NC(=S)NCc2ccc3c(c2)OCO3)c1 -10.4%
CCC(C)Sc1nc2c(cnn2-c2ccc(F)cc2)c(=O)[nH]1 (configuration not stated) 1.81%
O=C(CN1C(=O)COc2ccc(Cl)cc21)Nc1ccc(N2CCOCC2)cc1 -12.7%
Cc1ccnc(SCC(N)=O)n1 3.17%
COc1cccc(C2Nc3cccc4cccc(c34)N2)c1 -7.19%
CCOC(=O)N1CCN(S(=O)(=O)c2ccc(Br)cc2)CC1 -5.88%
COc1cccc(CC(=O)Nc2nc(-c3ccc(OC)c(OC)c3)cs2)c1 -8.12%
O=C(Nc1ccc(F)cc1)C1CCCN(S(=O)(=O)c2ccc(-n3cnnn3)cc2)C1 (configuration not stated) -11.3%
O=S(=O)(c1ccc(Cl)cc1)N1CCCN(c2ccc(C(F)(F)F)cn2)CC1 -1.37%
O=C(NC1CC1)c1ccc2c(c1)NC(=O)c1ccccc1S2 -6.63%
CCn1c(SCC(=O)Nc2ccc(Br)cc2)nc2sc3c(c2c1=O)CCN(C)C3 7.65%
O=C(NCCS(=O)(=O)N1CCN(c2ccccc2F)CC1)c1ccc(Br)o1 0.95%
CCN(c1cccc(C)c1)S(=O)(=O)c1ccc(-c2coc(C)n2)cc1 -0.79%
C=CCN(C(=O)Nc1ccc2oc(C)nc2c1)c1ccccc1 13%
Cc1ccc2c(c1)N(CC(=O)N1CCOCC1)C(=O)CO2 -1.57%
COc1ccc(/C(O)=C2\C(=O)C(=O)N(Cc3ccco3)C2c2ccc(OC)cc2OC)cc1 (configuration not stated) 8.22%
O=C(O)C1CCC(CNS(=O)(=O)c2ccc(Br)cc2)CC1 (configuration not stated) -15.2%
CCOc1cc(/C=N/NC(=O)CN2CCCCC2)ccc1O -2.78%
Cc1nc(N2CCOCC2)c2c(C)c(C(=O)Nc3ccc(C(F)(F)F)cc3)sc2n1 -14.6%
COc1ccc(C(CNC(=O)COc2ccc([N+](=O)[O-])cc2)N2CCCCC2)cc1 (configuration not stated) -7.22%
COc1ccccc1C(=O)N(C1=NC(C)CS1)c1ccc(Cl)cc1 (configuration not stated) -8.55%
Cc1ccccc1N1CCN(CC(=O)NCc2ccc(Cl)cc2)CC1 4.87%
COc1cc(Cl)ccc1OCc1cc(C(=O)N2CC[C@@H]3CCCC[C@H]3C2)no1 -8.61%

inhibition, active:
O=C(Nc1cc(N2CCOCC2)ncn1)NC1(C(F)(F)F)Oc2ccc(Cl)cc2O1 (configuration not stated) 89.4%
Cc1cc(=O)[nH]c(S)c1C#N 31.9%
N#Cc1ccc(C(c2ccc(C#N)cc2)n2cncn2)cc1 51.3%
OCCn1c(-c2ccccc2)csc1=Nc1ccccc1 44.3%
Cc1ncc(CC(=O)n2cc(C(=O)c3cc(Cl)ccc3O)cn2)s1 29.3%
N#CCC(=O)N/N=C/c1ccc(SCC(=O)Nc2ccccc2)o1 34.6%
NNc1nc2c(Cl)cccc2s1 28.1%
Cn1c2ccc(F)cc2c2nnc(NN)nc21 30.3%
Nc1c(C(=O)c2cccs2)sc2nsc(SCCN3CCCCC3)c12 28.8%
C=CCn1c(Cn2nnc3ccccc32)nnc1SCC(=O)N/N=C/c1cc(Br)cc(OC)c1O 28.3%
COc1ccc(OCc2nnc3n2N=C(c2ccccc2)C(CC(=O)O)S3)cc1 (configuration not stated) 33.1%
OCCN1CCN(C(=S)c2ccc(-c3ccccc3)cc2)CC1 50%
O=C1CCCCN1CCCC(=O)N1CCCC(Nc2ccc(F)cc2)C1 (configuration not stated) 33.9%
CC(C)c1ccc(NC(=S)NNc2ccc(Cl)c(C(=O)O)c2)cc1 39.9%
COc1cc(Br)cc(/C=N/c2ncn[nH]2)c1O 61.7%
COc1cc(CN2CCN(Cc3ccc(C)cc3)CC2)c([N+](=O)[O-])cc1OC 29.9%
CCN(CC)c1ccc(NC(=O)CCc2nnc3ccc(N4CCCCC4)nn23)c(C)c1 34.1%
O=C(Oc1ccc(Br)cc1C(=S)N1CCOCC1)c1cccc([N+](=O)[O-])c1 36.5%
O=C(CSc1ncn[nH]1)Nc1nsc(-c2ccccc2)n1 34.3%
O=C(Nn1cnnc1)c1cc(Cl)ccc1Cl 54.6%
O=C(CO/N=C/c1ccccc1O)NNC(=O)c1ccccc1Cl 43.1%

— PubChem BioAssay AID1822 (The Scripps Research Institute Molecular Screening Center, 2009)
